Measurements taken from PubChem BioAssay AID493215 (National Center for Advancing Translational Sciences (NCATS), 2011).
Inconclusive results are not listed. Values without a mark were called inactive. Activity calls are given as the source filed them. The call rests on the fitted dose curve; in most records, active means well fitted inhibition curve with a large enough effect; inconclusive means small, poorly fitted or top-dose-only effect; inactive means flat fitted curve, though single readings scatter.

Target: Cruzipain (Trypanosoma cruzi) (UniProt P25779)
Sequence (P25779 123-467 limits assumed): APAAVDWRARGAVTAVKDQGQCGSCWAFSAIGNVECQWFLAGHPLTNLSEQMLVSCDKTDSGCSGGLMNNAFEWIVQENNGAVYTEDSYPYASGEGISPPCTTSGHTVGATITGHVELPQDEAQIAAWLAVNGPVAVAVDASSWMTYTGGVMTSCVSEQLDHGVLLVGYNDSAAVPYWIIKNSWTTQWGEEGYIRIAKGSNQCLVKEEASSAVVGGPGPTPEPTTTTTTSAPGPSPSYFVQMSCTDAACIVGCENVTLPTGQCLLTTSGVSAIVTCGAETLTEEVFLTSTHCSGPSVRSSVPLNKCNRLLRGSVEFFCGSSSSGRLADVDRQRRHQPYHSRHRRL
Assay: Inhibitors of Cruzain: Benzimidazole Series - Round 1
Conditions: purified cruzain, Z-FR-AMC fluorogenic cleavage; series mostly up to 57.1 µM; activity change, negative = inhibition: at the top concentration
Method: Cruzain is a cysteine protease from the tropical parasite Trypanosoma cruzi. This assay protocol is for an initial exploratory first round of benzimidazole-based inhibitors. Cruzain was assayed by the use of fluorogenic coumarin-based substrate Z-FR-AMC: proteolytic cleavage releases AMC, whose fluorescence is measured at 360 nm excitation and 450 nm emission. Purified cruzain was supplied by the labs of Prof. James McKerrow and Brian Shoichet, UC San Francisco. This assay had 0.01% Triton X-100 concentration.
See following references for additional details:
Assay Provider: Shoichet, Brian; University of California, San Fancisco
Screening Center PI: Austin, C.P.
Screening Center: NIH Chemical Genomics Center [NCGC]
Buffer: 100 mM Sodium Acetate, pH 5.5, 5 mM DTT, Triton X-100 concentration: 0.01%.
Buffer in columns 3 and 4 as negative control (no enzyme).
Substrate solution: 2 uM final concentration of Z-FR-AMC (catalog number I-1160, Bachem) dispensed throughout the plate.
Enzyme: 1.5 nM Cruzain final concentration in columns 1, 2, 5-48. Column 1 is neutral (100% activity). Column 2 contained titration of covalent inhibitor K11777, starting concentration 1 mM, then 1:2 dilution in duplicate).
Three uL of enzyme or buffer were dispensed to 1536-well Greiner black solid bottom plates. Compounds and controls (23 nL) were transferred via Kalypsys PinTool. The plates were incubated for 15 min at room temperature, and then 1 uL of substrate solution was added to start the reaction. The plates were immediately transferred to and read 4 times every 30 seconds for 2 min on ViewLux High-throughput CCD imager (Perkin-Elmer) using 360 nm excitation and 450 nm emission fluorescence protocol. The fluorescence intensity difference between the third and the first time points (time lapse of 60 seconds) was used to compute reaction progress.

SMILES | activity change, negative = inhibition | Potency
O=C(NCc1nnc(-c2nc3ccccc3[nH]2)o1)C1CCCCC1 | 10.7% | –
O=C(NCCc1nc2ccccc2n1CCO)C1CCCCC1 | – | 6.46 µM (active)
CC(C)(C)OC(=O)NCC(=O)NNC(=O)c1nc2ccccc2[nH]1 | 2.49% | –
O=C(COc1ccc(F)cc1)NCCc1nc2ccccc2[nH]1 | – | 4.08 µM (active)
O=C(COc1ccccc1Br)NCCc1nc2ccccc2[nH]1 | – | 3.63 µM (active)
Cc1ccc(C)c(OCCn2c(CCNC(=O)COc3ccc(F)cc3)nc3ccccc32)c1 | – | 9.13 µM (active)
Cc1ccc(C)c(OCCn2c(CCNC(=O)C3CCCCC3)nc3ccccc32)c1 | – | 1.62 µM (active)
O=C(NNC(=O)c1nc2ccccc2[nH]1)OCc1ccccc1 | -7.65% | –
O=C(Cc1nnc(-c2nc3ccccc3[nH]2)o1)Nc1cc(C(F)(F)F)ccc1Cl | 4.58% | –
CC(C)(C)OC(=O)Cc1nnc(-c2nc3ccccc3[nH]2)o1 | -0.371% | –
CC(C)(C)OC(=O)NCc1nnc(-c2nc3ccccc3[nH]2)o1 | -4.26% | –
